IL1B secr inh = blocks inflammasome-driven IL-1 beta release; hit rate 4.7% among 360,000; THP-1 LPS/ATP IL-1B secretion, AlphaLISA, 16 h; active compounds read low; activity change, % at 57.5 µM; in the data active = activity change below about -50%; inconclusive = mostly about -30% to -49%
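THP-1 cells pretreated 1 hr with compounds (up to 57.5 uM final), then stimulated with LPS (250 ng/mL final) plus ATP (1.25 mM final); secreted IL-1B measured by AlphaLISA after 16 hr, decreased signal indicating inhibition.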
HT1080-NT tox = kills 2HG-producing HT-1080-NT fibrosarcoma cells | HT-1080-NT fibrosarcoma viability, CellTiter-Glo ATP luminescence, 48 h | Potency, µM (highest dose often 46.1 µM), hits mostly cytotoxic | hit rate 1.6% among 360,000 | AID 686970;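 also: NT is the 2HG producing partner of a matched IDH1 knockdown line; nearly all actives have a fitted effect of over 55% in size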
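A 48-hour cytotoxicity screen used HT-1080-NT cells plated 2 hours before compound delivery. ATP-based CellTiter-Glo luminescence measured viability, normalized to DMSO and no-cell controls.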
DT40 TDP1 CPT = growth inhibition of DT40 Tdp1-/-;hTDP1 cells with camptothecin (screen for TDP1 inhibitors). chicken DT40 Tdp1-/-;hTDP1 cells + 20 nM CPT, ATP luminescence, 48 h. Potency, µM (doses to about 46.2 µM), actives largely listed as inhibitors. hit rate 12% among 420,000. AID 686979; also: nearly all actives have a fitted effect of over 55% in size
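Chicken DT40 Tdp1-/- cells stably complemented with human TDP1 were seeded at 400 cells/well in medium containing 20 nM camptothecin, exposed to pin-transferred compounds, and grown at 37 °C for at least 48 hr. Viability was read as ATP luminescence.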
HT1080 IDH1KD tx = toxicity to HT-1080 IDH1 knockdown cells (counter line). HT-1080 IDH1 knockdown viability, ATP luminescence, 48 h. Potency, µM (doses to about 46.1 µM), most hits filed as cytotoxic. hit rate 2% among 360,000. AID 686971
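Using the IDH1-knockdown HT-1080 line run in the same batch and compound series as the NT line, viability after 48 h at 37 °C was determined by CellTiter-Glo luminescence and expressed as % activity.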
DT40 TDP1 no CPT = qHTS for Inhibitors of human tyrosyl-DNA phosphodiesterase 1 (TDP1): qHTS in cells in absence of CPT | DT40 Tdp1-/- hTDP1 cells, no CPT, ATP luminescence, 48 h | Potency, µM (series often up to 46.2 µM), hits mostly inhibitors | hit rate 15% among 420,000; also: nearly all actives have a fitted effect of over 55% in size
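Camptothecin absent (DMSO only). Human TDP1-complemented DT40 knockout cells, 400 cells/well, 37 °C for minimum 48 hr; ATP measured via CellTiter-Glo, 30 min dark incubation, luminescence.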
A number is an active result. Rows were chosen to be rich in hits. Some 19% of all compounds tested hit in one or more screens of this group. Unless noted, calls follow the shape of the dose curve; as a rule, active = well fitted curve in the direction sought with a large enough effect; inconclusive = small, poorly fitted or top-dose-only effect, or another doubt; inactive = no such curve, though single readings can be large; an effect the other way counts as inactive or inconclusive.

`CC(=O)N1CCN(c2nc(-c3ccco3)c3c(c2C#N)CC(C)(C)SC3)CC1` gave IL1B secr inh inconclusive, HT1080-NT tox inactive, DT40 TDP1 CPT inconclusive, HT1080 IDH1KD tx inactive and DT40 TDP1 no CPT 23.1µM.
For Cc1ccc(S(=O)(=O)NC(=O)C2(C)CCN2C(=O)Cc2cccs2)cc1 (centres undefined) the results were IL1B secr inh inactive, HT1080-NT tox inactive, DT40 TDP1 CPT inactive, HT1080 IDH1KD tx inactive and DT40 TDP1 no CPT inactive.
`COCC1CCN(Cc2cn(Cc3ccccc3)nc2-c2cc3ccccc3o2)CC1` gave IL1B secr inh -61, HT1080-NT tox inactive, DT40 TDP1 CPT inconclusive, HT1080 IDH1KD tx inconclusive and DT40 TDP1 no CPT inactive.
For Cc1ccc(/C=C2\CC(C)CC3=C2NC(=S)NC3c2ccc(C)cc2)cc1 (centres undefined) the results were IL1B secr inh inactive, HT1080-NT tox inconclusive, DT40 TDP1 CPT inconclusive, HT1080 IDH1KD tx inactive and DT40 TDP1 no CPT 15µM.
Screening Cc1ccc(S(=O)(=O)N2CCCCC2)cc1NC(=O)CSCC(=O)O returned IL1B secr inh inactive, HT1080-NT tox inactive, DT40 TDP1 CPT inactive, HT1080 IDH1KD tx inactive and DT40 TDP1 no CPT inactive.
For COC(=O)[C@@]1(Cc2ccc(F)cc2)[C@H]2c3cc(C(=O)N(C)C)n(CCF)c3C[C@H]2CN1C(=O)c1ccccc1 the results were IL1B secr inh inactive, HT1080-NT tox inactive, DT40 TDP1 CPT inconclusive, HT1080 IDH1KD tx inconclusive and DT40 TDP1 no CPT inconclusive.
Screening COc1ccc(NC(=O)CCc2c(C)nc3c(c2C)c(=O)n(C)c(=O)n3C)cc1OC returned DT40 TDP1 CPT inactive and DT40 TDP1 no CPT inconclusive.
For Cc1ccc(C)c(Cn2nc(-c3ccccc3)ccc2=O)c1 the results were IL1B secr inh -75, HT1080-NT tox inconclusive, DT40 TDP1 CPT inconclusive, HT1080 IDH1KD tx inactive and DT40 TDP1 no CPT inconclusive.
`O=C(N/N=C/C(Br)=C/c1ccccc1)c1cccs1` gave IL1B secr inh inconclusive, HT1080-NT tox inactive, DT40 TDP1 CPT 16.4µM, HT1080 IDH1KD tx inconclusive and DT40 TDP1 no CPT 18.4µM.
`O=C(O)CSc1nnc(Cc2ccccc2)n1-c1ccccc1` gave IL1B secr inh inactive, HT1080-NT tox inactive, DT40 TDP1 CPT inactive, HT1080 IDH1KD tx inactive and DT40 TDP1 no CPT inactive.
For O=S(=O)(c1ccc(F)c(F)c1)N1CCN(CCc2ccccc2)CC1 the results were IL1B secr inh inactive, HT1080-NT tox inactive, DT40 TDP1 CPT inactive, HT1080 IDH1KD tx inactive and DT40 TDP1 no CPT inactive.
Screening CN1CCCN(c2cc(-c3ccc4ccccc4c3)nc3ccnn23)CC1 returned IL1B secr inh inactive, HT1080-NT tox inconclusive, DT40 TDP1 CPT 20.6µM, HT1080 IDH1KD tx inactive and DT40 TDP1 no CPT 20.6µM.
Screening Cc1ccc(C(=O)NC(NCc2ccccc2)C(Cl)(Cl)Cl)cc1 (centres undefined) returned IL1B secr inh inactive, HT1080-NT tox inactive, DT40 TDP1 CPT inactive, HT1080 IDH1KD tx inactive and DT40 TDP1 no CPT inactive.
For COc1ccccc1NS(=O)(=O)c1ccc(C)c(C(=O)N2CCN(c3ccc(O)cc3)CC2)c1 the results were IL1B secr inh inactive, HT1080-NT tox inactive, DT40 TDP1 CPT 14.6µM, HT1080 IDH1KD tx inactive and DT40 TDP1 no CPT 13µM.
`Cc1ccc2cc(C(c3nnnn3C3CCCC3)N(Cc3ccccc3)Cc3ccco3)c(=O)[nH]c2c1` (centres undefined) gave IL1B secr inh inactive, HT1080-NT tox inactive, DT40 TDP1 CPT 21µM, HT1080 IDH1KD tx inactive and DT40 TDP1 no CPT inconclusive.
Screening CCCS(=O)(=O)c1nc(S(=O)(=O)c2ccc(C)cc2)c(NCCCOC(C)C)s1 returned DT40 TDP1 CPT inconclusive and DT40 TDP1 no CPT 16.4µM.
For COc1cccc(CNC(=O)[C@@H]2CCCN2C(=O)[C@H]2CCCCN2S(=O)(=O)c2ccc(OC)c(C)c2)c1 the results were IL1B secr inh inactive, HT1080-NT tox inactive, DT40 TDP1 CPT inconclusive, HT1080 IDH1KD tx inactive and DT40 TDP1 no CPT 20.6µM.
Screening COc1ccc(S(=O)(=O)N(n2c(C)nnc2-n2nc(C)cc2C)S(=O)(=O)c2ccc(OC)cc2)cc1 returned IL1B secr inh inactive, HT1080-NT tox inactive, DT40 TDP1 CPT inactive, HT1080 IDH1KD tx inactive and DT40 TDP1 no CPT inactive.
`O=C(CNC(=O)c1cccc(F)c1)N/N=C/c1cc(Br)ccc1OCc1ccccc1` gave IL1B secr inh inactive, HT1080-NT tox inactive, DT40 TDP1 CPT inconclusive, HT1080 IDH1KD tx inactive and DT40 TDP1 no CPT inconclusive.
Cc1ccc(S(=O)(=O)N2C[C@H]3C(=O)C[C@@H](c4ccc(Cl)cc4)N(S(=O)(=O)c4ccccc4C)[C@H]3C[C@H]2c2ccccc2)cc1 was read as IL1B secr inh inactive, HT1080-NT tox inactive, DT40 TDP1 CPT inactive, HT1080 IDH1KD tx inactive and DT40 TDP1 no CPT inconclusive.
CC1CCN(CCCNC(=O)c2cc3c(Cl)nc4ccccc4c3s2)CC1 was read as IL1B secr inh -70, HT1080-NT tox inconclusive, DT40 TDP1 CPT inconclusive, HT1080 IDH1KD tx inactive and DT40 TDP1 no CPT inconclusive.
Screening COc1cccc(C(=O)c2ccncc2C(=O)O)c1OC returned IL1B secr inh inactive, HT1080-NT tox inactive, DT40 TDP1 CPT inactive, HT1080 IDH1KD tx inactive and DT40 TDP1 no CPT inactive.
Screening CC(=O)Nc1cccc(NC(=O)CSc2n[nH]c(-c3ccccc3)n2)c1 returned IL1B secr inh inactive, HT1080-NT tox inactive, DT40 TDP1 CPT inactive, HT1080 IDH1KD tx inactive and DT40 TDP1 no CPT inactive.
COc1ccc(N=C2C(=O)Nc3c(C)cccc32)cc1 was read as IL1B secr inh inactive, HT1080-NT tox inactive, DT40 TDP1 CPT inactive, HT1080 IDH1KD tx inactive and DT40 TDP1 no CPT inactive.
CC(C)COc1ccc(C(=O)CCN2CCCCC2)cc1 was read as IL1B secr inh inactive, HT1080-NT tox 18.4µM, DT40 TDP1 CPT 5.17µM, HT1080 IDH1KD tx inconclusive and DT40 TDP1 no CPT 2.91µM.

From PubChem
